This is one part of the list. Unmarked numbers belong to inactive results. Calls of active or inactive are those of the source. No stated cut-off is given here; in the data, active means activation above about 8.4%; inactive means the rest.
target: Galanin receptor type 2 (Homo sapiens) (UniProt O43603); test: GALR2 agonists, retest of hits, confirmation, cell-based (AID 864); details: GALR2-expressing cells, agonist activation; at 5.6 µM; hits give high values;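 further: 0% = buffer-only vehicle wells and 100% = full reference agonist response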
Sequence (O43603 whole entry, looked up): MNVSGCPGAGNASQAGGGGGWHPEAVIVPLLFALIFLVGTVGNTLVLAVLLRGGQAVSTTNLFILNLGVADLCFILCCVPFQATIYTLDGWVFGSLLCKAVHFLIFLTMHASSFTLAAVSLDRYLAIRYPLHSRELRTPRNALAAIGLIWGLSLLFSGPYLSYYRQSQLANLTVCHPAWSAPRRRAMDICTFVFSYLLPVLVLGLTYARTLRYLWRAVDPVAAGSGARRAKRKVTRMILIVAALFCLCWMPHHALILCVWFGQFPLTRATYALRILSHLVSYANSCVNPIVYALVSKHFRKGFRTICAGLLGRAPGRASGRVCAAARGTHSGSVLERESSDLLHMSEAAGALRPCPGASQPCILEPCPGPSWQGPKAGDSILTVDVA

Structure (SMILES)	activation
COc1ccc(C(=O)CN2C(=O)NC(C)(c3ccc(C)cc3)C2=O)cc1OC (stereo unspecified)	-0.91%
CC1(C)CC(=O)C=C(NCCN2CCNCC2)C1	-1.05%
COC(=O)c1ccc(NC(=O)C(C)N2C(=O)c3ccccc3C2=O)cc1 (stereo unspecified)	-0.71%
CC/C(C)=N/Nc1nc2sc3c(c2c(=O)[nH]1)CC(C)(C)OC3	-0.45%
C=CCn1c(Oc2ccc(C(=O)OC)cc2)nc2c1c(=O)n(C)c(=O)n2C	0.25%
Cn1c(=O)oc2cc(S(=O)(=O)N3CCC(C(=O)Nc4ccc(OC(F)(F)F)cc4)CC3)ccc21	1.24%
CCCOc1ccc(C(=O)C(CCC(CNCC)C(=O)c2ccc(OCCC)cc2)CNCC)cc1 (stereo unspecified)	16% (active)
O=c1oc2cc(O)ccc2cc1-c1ccc(F)cc1	2.23%
CC(=O)N(Cc1cccs1)C1CCOC(C)(C)C1 (stereo unspecified)	-1%
O=C1COc2ccc(NC(=O)N3CCN(c4ccc(F)cc4)CC3)cc2N1	-0.98%
Cc1ccc(CCC(=O)Nc2ncc(Cc3cc(Cl)ccc3Cl)s2)o1	7.28%
COc1ccccc1N1N=C(c2cccs2)CC1c1ccccc1 (stereo unspecified)	6.34%
Cc1csc(NC(=O)c2ccc(-c3ccc(Cl)cc3Cl)o2)n1	-0.78%
CC(=O)Oc1ccc(C(C)=O)c2c1OCCO2	-0.99%
C=CCN(CC=C)S(=O)(=O)c1ccc(C(=O)Nc2nc3c(s2)CCc2ccccc2-3)cc1	2.82%
Cc1ccc(Cc2c(C)nc3nc(SCC(=O)NCCN4CCOCC4)nn3c2C)cc1	-0.11%
COc1cc(SC#N)ccc1N=Cc1c(C)[nH]n(-c2ccc(C)cc2)c1=O	7.97%
OC(COc1cccc2ccccc12)CN1CCN(c2ccccn2)CC1 (stereo unspecified)	-0.28%
COCCN(CCOC)S(=O)(=O)c1ccc(C(=O)Nc2nc3c(s2)CCc2ccccc2-3)cc1	5.93%
Fc1ccc(N2N=C(c3cccs3)CC2c2ccco2)c(F)c1 (stereo unspecified)	1.22%
O=[N+]([O-])c1ccccc1SNc1ccccn1	-0.89%
CCOc1ccc(C(O)Cn2c(=N)n(CCN3CCCCC3)c3ccccc32)cc1 (stereo unspecified)	-0.63%
O=C(NC(=S)Nc1ccc(NC(=O)c2cccs2)cc1)c1ccc([N+](=O)[O-])cc1	-0.89%
COc1ccc(Nc2oc(-c3ccccc3Cl)nc2C#N)cc1	2%
CCOc1ccc2nc(Nc3nc4ccc(NC(C)=O)cc4s3)sc2c1	27.5% (active)
CCN(C(=O)CSc1ncn[nH]1)c1cccc2ccccc12	-1.13%
